Data published in PubChem BioAssay (Tox21).
Records with an inconclusive call do not appear. Calls of active or inactive are those of the source. Unless noted, calls come from the whole dose curve; as a rule, active = well fitted curve in the direction sought with a large enough effect in the repeat runs; inconclusive = weak or mixed curves; inactive = no such curve, though single readings can be large; an effect the other way counts as inactive or inconclusive.

Experiments:
[1] = qHTS assay to identify small molecule agonists of the peroxisome proliferator-activated receptor delta (PPARd) signaling pathway - cell viability counter screen (AID 743211); note: nearly all actives have a fitted effect of over 55% in size
In short: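 Following 5 h plating at 37 C and 5% CO2, PPARd UAS-bla HEK293H cells took up test compounds for 17 h. Viability was quantified by luminescence 30 min after CellTiter-Glo addition at room temperature.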

[2] = qHTS assay to identify small molecule antagonists of the peroxisome proliferator-activated receptor delta (PPARd) signaling pathway - cell viability counter screen (AID 743213); note: nearly all actives have a fitted effect of over 50% in size
In short: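 In this counter screen, HEK293H cells carrying a UAS-beta-lactamase reporter are co-treated with test compounds and 300 nM L165041 (final) for 17 h at 37 C; cell viability is quantified by CellTiter-Glo luminescence.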

[3] = qHTS assay to identify small molecule agonists of the farnesoid-X-receptor (FXR) signaling pathway - cell viability counter screen (AID 743218); note: nearly all actives have a fitted effect of over 45% in size
In short: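 Parallel cytotoxicity test: compound-treated (16 h, 37 C) HEK 293T FXR-bla reporter cells were lysed with CellTiter-Glo and luminescence recorded.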

[4] = target: Bile acid receptor (Homo sapiens) (UniProt Q96RI1); experiment: qHTS assay to identify small molecule agonists of the farnesoid-X-receptor (FXR) signaling pathway (AID 743220; active = well fitted activation curve with a large enough effect in the signal ratio in the repeat runs, not every such curve was filed as active; the % refers to the signal ratio)
In short: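 Beta-lactamase reporter under UAS control in GeneBLAzer FXR HEK 293T cells (5000/well) measured with LiveBLAzer FRET substrate after 2 h at room temperature. Compound exposure lasted 16 h at 37C.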

[5] = qHTS assay to identify small molecule antagonists of the farnesoid-X-receptor (FXR) signaling pathway - cell viability counter screen (AID 743221; active = well fitted cell-killing curve with a large enough effect in the repeat runs, not every such curve was filed as active; note: nearly all actives have a fitted effect of over 50% in size)
In short: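 Compound effects on cell number were measured as CellTiter-Glo luminescence in HEK 293T cells expressing FXR-UAS-bla, after 16 h at 37 C with 50 uM CDCA (final).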

[6] = target: Vitamin D3 receptor (Homo sapiens) (UniProt P11473); experiment: qHTS assay to identify small molecule agonists of the vitamin D receptor (VDR) signaling pathway (AID 743222; calls by dose curve)
In short: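 In VDR-bla cells, compound-induced beta-lactamase expression is quantified by FRET substrate fluorescence. Treatment lasts 16 h at 37C; substrate develops 2 h at room temperature.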

[7] = qHTS assay to identify small molecule agonists of the vitamin D receptor (VDR) signaling pathway - cell viability counter screen (AID 743224); note: series mostly up to about 63 µM; nearly all actives have a fitted effect of over 50% in size
In short: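 Plated VDR-bla cells (4 h, 37C) received compound, incubated 16 h, then LiveBLAzer substrate 2 h RT; CellTiter-Glo added afterwards, luminescence read at 30 min.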

[8] = qHTS assay to identify small molecule antagonists of the vitamin D receptor (VDR) signaling pathway - cell viability counter screen (AID 743225); note: nearly all actives have a fitted effect of over 50% in size
In short: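 In this counter screen, VDR-bla HEK 293T cells receive test compound plus 3 nM final calcitriol for 16 h at 37C. Room-temperature steps of 2 h with the beta-lactamase substrate, then 30 min with CellTiter-Glo, precede the luminescence read.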

[9] = qHTS assay to identify small molecule agonists of the NFkB signaling pathway (AID 1159509; active = well fitted curve in the direction sought with a large enough effect in the signal ratio in the repeat runs, not every such curve was filed as active; the % refers to the signal ratio; note: series mostly up to about 61 µM)
In short: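 ME-180 NFkB-bla, 2,000 cells/well, overnight plating; cpd pinned in DMSO, 5 h 37 C; B/G FRET substrate 1.5 h RT; ex 405, em 460/530 nm.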

[10] = qHTS assay to identify small molecule agonists of the NFkB signaling pathway - cell viability counter screen (AID 1159515; calls by dose curve; note: series mostly up to about 61 µM; nearly all actives have a fitted effect of over 55% in size)
In short: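 Using the same wells as the NFkB reporter read, ME-180 NFkB-bla cells given compounds for 5 hr were assessed for viability via CellTiter-Glo, with luminescence taken after a 30 min room-temperature incubation.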

[11] = qHTS assay to identify small molecule agonists of the endoplasmic reticulum stress response signaling pathway (AID 1159516; active = well fitted activation curve with a large enough effect in the signal ratio in the repeat runs, not every such curve was filed as active; the % refers to the signal ratio)
In short: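 An ESRE-bla HeLa cell assay: compounds were pin-transferred from DMSO onto overnight-plated cells and left 5 hr at 37 C. Substrate was then loaded for 2 hr at room temperature before reading fluorescence at 460 nm and 530 nm.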

[12] = qHTS assay to identify small molecule agonists of the endoplasmic reticulum stress response signaling pathway - cell viability counter screen (AID 1159517; calls by dose curve)
In short: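 CellTiter-Glo was added to wells already read for beta-lactamase FRET, and luminescence was recorded 30 min later. Cells: ESRE-bla HeLa, 1,500 per well, compound exposure 5 hr at 37 C.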

[13] = qHTS assay to identify small molecule antagonists of the retinoid-related orphan receptor gamma (ROR-gamma) signaling pathway - cell viability counter screen (AID 1159520); note: nearly all actives have a fitted effect of over 50% in size
In short: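 Tet-on ROR gamma CHO cells (1,000/well) were plated 4 hr, given compounds in DMSO for 2 hr at 37 C, then induced with 1 uM final doxycycline for 16 hr. Viability was read as ATP by CellTiter-Glo luminescence after 30 min.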

[14] = target: Nuclear receptor ROR-gamma (Homo sapiens) (UniProt P51449); experiment: qHTS assay to identify small molecule antagonists of the retinoid-related orphan receptor gamma (ROR-gamma) signaling pathway (AID 1159521)
In short: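 Screening format: cell-based luciferase reporter in CHO cells with doxycycline-inducible RORγ. Compound pre-exposure lasts 2 h, doxycycline is 1 uM final, induction runs 16 h at 37 C, and ONE-Glo luminescence is read.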

[15] = qHTS assay to identify small molecule agonists of the AP-1 signaling pathway - cell viability counter screen (AID 1159525; calls by dose curve; note: nearly all actives have a fitted effect of over 55% in size)
In short: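 ME-180 AP-1-bla, 2500 cells/well, Opti-MEM + 0.5% dialyzed FBS; overnight 37 °C; cpd 15-pt titration, 5 h 37 °C; CellTiter-Glo 30 min RT; luminescence read; normalised to TOAB and DMSO controls.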

[16] = qHTS assay to identify small molecule agonists of the AP-1 signaling pathway (AID 1159526; calls by dose curve)
[17] = target: Vitamin D3 receptor (Homo sapiens) (UniProt P11473); experiment: qHTS assay to identify small molecule antagonists of the vitamin D receptor (VDR) signaling pathway (AID 743223; active = well fitted inhibition curve with a large enough effect in the signal ratio in the repeat runs, not every such curve was filed as active; the % refers to the signal ratio)
In short: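 Beta-lactamase activity in VDR-bla cells is measured by FRET substrate fluorescence (2 h, room temperature) after cells spend 16 h at 37C with test compound and 3 nM final 1alpha,25-dihydroxyvitamin D3.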

[18] = target: Peroxisome proliferator-activated receptor delta (Homo sapiens) (UniProt Q03181); experiment: qHTS assay to identify small molecule antagonists of the peroxisome proliferator-activated receptor delta (PPARd) signaling pathway (AID 743215; active = well fitted inhibition curve with a large enough effect in the signal ratio in the repeat runs, not every such curve was filed as active; the % refers to the signal ratio;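 note: cells stimulated with agonist L165041 at 300 nM final during compound exposure; series mostly up to about 62 µM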)
In short: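 HEK293H UAS-bla, PPARd; agonist L165041 300 nM final with cpd in DMSO; 37 C 17 h; FRET substrate, RT 2 h; fluorescence intensity.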

[19] = target: Bile acid receptor (Homo sapiens) (UniProt Q96RI1); experiment: qHTS assay to identify small molecule antagonists of the farnesoid-X-receptor (FXR) signaling pathway (AID 743217; active = well fitted inhibition curve with a large enough effect in the signal ratio in the repeat runs, not every such curve was filed as active; the % refers to the signal ratio)
In short: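 GeneBLAzer FXR-UAS-bla HEK 293T, CDCA-stimulated (50 uM final). Compound treatment 16 h, 37 °C. Detection: beta-lactamase cleavage of B/G FRET substrate, fluorescence.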

[20] = target: Peroxisome proliferator-activated receptor delta (Homo sapiens) (UniProt Q03181); experiment: qHTS assay to identify small molecule agonists of the peroxisome proliferator-activated receptor delta (PPARd) signaling pathway (AID 743212; calls by dose curve)
In short: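 A PPARd-bla HEK293H line with beta-lactamase under an Upstream Activator Sequence is treated with compounds at 37 C. Substrate loading for 2 h at room temperature precedes the fluorescence measurement.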

Measured: Potency

Sequence of Vitamin D3 receptor (Homo sapiens) (P11473 whole entry, looked up): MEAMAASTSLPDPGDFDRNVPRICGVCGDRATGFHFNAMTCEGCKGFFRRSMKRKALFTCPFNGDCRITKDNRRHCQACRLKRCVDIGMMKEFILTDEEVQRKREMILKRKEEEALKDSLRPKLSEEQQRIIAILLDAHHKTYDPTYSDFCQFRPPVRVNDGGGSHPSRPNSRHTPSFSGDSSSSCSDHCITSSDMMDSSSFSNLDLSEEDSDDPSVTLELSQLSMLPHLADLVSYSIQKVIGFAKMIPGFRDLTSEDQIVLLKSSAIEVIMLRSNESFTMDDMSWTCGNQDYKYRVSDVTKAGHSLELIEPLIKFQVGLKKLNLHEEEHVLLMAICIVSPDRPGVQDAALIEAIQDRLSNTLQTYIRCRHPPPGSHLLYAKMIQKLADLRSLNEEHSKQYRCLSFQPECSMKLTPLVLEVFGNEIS
Sequence of Peroxisome proliferator-activated receptor delta (Homo sapiens) (Q03181 whole entry, looked up): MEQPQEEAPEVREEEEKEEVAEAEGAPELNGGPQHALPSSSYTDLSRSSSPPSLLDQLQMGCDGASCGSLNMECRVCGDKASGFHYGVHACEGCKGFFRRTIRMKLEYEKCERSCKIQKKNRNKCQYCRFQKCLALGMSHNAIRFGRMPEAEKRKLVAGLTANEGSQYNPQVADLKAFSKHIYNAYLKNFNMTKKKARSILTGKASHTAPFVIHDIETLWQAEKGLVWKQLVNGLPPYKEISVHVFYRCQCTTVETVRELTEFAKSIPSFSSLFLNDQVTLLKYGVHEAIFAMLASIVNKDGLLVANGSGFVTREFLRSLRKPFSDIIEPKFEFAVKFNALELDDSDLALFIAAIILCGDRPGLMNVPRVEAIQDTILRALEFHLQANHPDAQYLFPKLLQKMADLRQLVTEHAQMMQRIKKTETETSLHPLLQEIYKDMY
Sequence of Bile acid receptor (Homo sapiens) (Q96RI1 whole entry, looked up): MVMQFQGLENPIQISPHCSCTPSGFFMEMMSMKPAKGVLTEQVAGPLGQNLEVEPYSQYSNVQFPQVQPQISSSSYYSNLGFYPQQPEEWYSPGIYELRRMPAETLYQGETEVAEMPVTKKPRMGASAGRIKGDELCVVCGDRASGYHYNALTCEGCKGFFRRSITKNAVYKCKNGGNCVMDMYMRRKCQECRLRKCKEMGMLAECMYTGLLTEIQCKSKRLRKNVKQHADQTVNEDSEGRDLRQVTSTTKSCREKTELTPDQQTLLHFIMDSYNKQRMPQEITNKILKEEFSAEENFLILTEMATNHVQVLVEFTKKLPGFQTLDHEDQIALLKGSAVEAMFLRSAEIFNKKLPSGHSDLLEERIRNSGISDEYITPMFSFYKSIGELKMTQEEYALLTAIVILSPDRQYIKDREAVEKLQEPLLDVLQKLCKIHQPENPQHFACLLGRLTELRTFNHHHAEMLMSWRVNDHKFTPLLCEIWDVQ

Cc1ccccc1C(=O)Nc1ccc(C(=O)N2CCCC(N(C)C)c3ccccc32)cc1 (stereo unspecified)
not listed: [17] | [18] | [19] | [20]
inactive: all other assays above

CCCCCCCCCCCCCC
not listed: [4] | [18] | [19] | [20]
inactive: all other assays above

CN(C)C(=O)CNC(=O)Cc1ccccc1
not listed: [2] | [3] | [4] | [17] | [18] | [19] | [20]
inactive: all other assays above

Brc1ccc(-c2ccccc2)cc1
not listed: [4] | [18] | [19] | [20]
inactive: all other assays above

On1nnc2ccccc21
not listed: [2] | [3] | [4] | [5] | [18] | [19] | [20]
inactive: all other assays above

CC(C(=O)O)c1ccc2c(c1)CC(=O)c1ccccc1S2 (stereo unspecified)
not listed: [4] | [6] | [17] | [19] | [20]
inactive: all other assays above

CC1(CO)CN(c2ccccc2)NC1=O (stereo unspecified)
not listed: [1] | [3] | [4] | [5] | [7] | [8] | [19] | [20]
inactive: all other assays above

O=C(NCCc1c[nH]c2ccccc12)c1cccnc1
not listed: [1] | [18] | [20]
inactive: all other assays above

CC(S)C(=O)NCC(=O)O (stereo unspecified)
not listed: [1] | [4] | [17] | [18] | [19] | [20]
inactive: all other assays above

Cc1cccc(C)c1NC(=O)c1ccccc1C(=O)O
not listed: [1] | [4] | [17] | [18] | [19] | [20]
inactive: all other assays above

C=C(C)C(=O)OCCOP(=O)(O)OCCOC(=O)C(=C)C
not listed: [1] | [2] | [8] | [17]
inactive: all other assays above

O=C(CCN1CCN(CCO)CC1)N1c2ccccc2Sc2ccc(C(F)(F)F)cc21
not listed: [1] | [3] | [4] | [17] | [19]
inactive: all other assays above

Nc1ncnc(Nc2ccccc2)n1
not listed: [1] | [4] | [17] | [19]
inactive: all other assays above

C=C1CC/C=C(\C)CC[C@@H]2[C@@H]1CC2(C)C
not listed: [1] | [18] | [20]
inactive: all other assays above

O=C(O)C(=O)Cc1ccccc1
not listed: [1] | [2] | [4] | [19]
inactive: all other assays above
